Source: PubChem
Compounds with a hit are over-represented: about 6.9% of the library has one in this group of screens.
BAZ2B inh = BAZ2B (human) inhibition; Potency, µM (series often up to 114 µM), for inactives: at the top dose activity change, negative = inhibition, actives largely listed as inhibitors; 4.4% of 360,000 active; Q9UIF8; AID 504333; AlphaScreen BAZ2B-H3K14Ac peptide displacement; also: % is scaled to controls: 0 for no effect and ±100 for the full control effect; nearly all actives have a fitted effect of over 60% in size
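In this displacement format the biotinylated H3(5-23) peptide acetylated at Lys14 serves as ligand at 50 nM, with BAZ2B at 50 nM in PBS pH 7.4 containing 0.01% Tween-20. Donor and acceptor beads are 10 ug/mL final.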
PLK1 PBD block = blocks phosphopeptide binding to human PLK1 polo-box domain; Potency, µM, for the others: max response, negative = inhibition, usual class: inhibitors; 2.8% of 360,000 active; P53350; AID 720504; Plk1 PBD binding of FITC phosphopeptide, fluorescence polarization; also: series mostly up to about 57 µM; % is scaled to controls: 0 for no effect and ±100 for the full control effect; nearly all actives have a fitted effect of over 65% in size
VDR inhibitor = vitamin D3 receptor (human) inhibition. Potency, µM, for inactives: max response, negative = inhibition, hits mostly inhibitors. P11473. AID 504847. 0.93% of 400,000 active. VDR-SRC2-3 peptide fluorescence polarization, 2 h; also: % is scaled to controls: 0 for no effect and ±100 for the full control effect
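VDR–SRC2-3 interaction, FP format. Cmpds 23 nl via pintool, brief spin, 2 h ambient incubation.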
L3MBTL1 block = L3MBTL1 (human) inhibition; Q9Y468; Potency, µM (titrated, usually from 57.1 µM), for the others: at the highest dose activity, negative = inhibition, usual class: inhibitors; AlphaScreen L3MBTL1–H3K9me1 peptide binding; 0.66% of 230,000 active; also: % is scaled to controls: 0 for no effect and ±100 for the full control effect; nearly all actives have a fitted effect of over 60% in size
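AlphaScreen assay: L3MBTL1 (50 nM final) was preincubated 30 min at room temperature with biotinylated H3(1-15)K9me1 peptide (75 nM final), then 30 min with library compounds; streptavidin donor and nickel chelate acceptor beads (10 ug/mL final) added, 30 min dark.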
JMJD2A Tudor = inhibitors of human JMJD2A Tudor domain | AlphaScreen JMJD2A-Tudor / H3K4me3 peptide binding | 4.4% of 390,000 active | Potency, µM (doses to about 114 µM), without a hit: at the top dose activity change, negative = inhibition, usual class: inhibitors; also: % is scaled to controls: 0 for no effect and ±100 for the full control effect; nearly all actives have a fitted effect of over 50% in size
Target sequence (O75164 whole entry, looked up, the tested form may be a part): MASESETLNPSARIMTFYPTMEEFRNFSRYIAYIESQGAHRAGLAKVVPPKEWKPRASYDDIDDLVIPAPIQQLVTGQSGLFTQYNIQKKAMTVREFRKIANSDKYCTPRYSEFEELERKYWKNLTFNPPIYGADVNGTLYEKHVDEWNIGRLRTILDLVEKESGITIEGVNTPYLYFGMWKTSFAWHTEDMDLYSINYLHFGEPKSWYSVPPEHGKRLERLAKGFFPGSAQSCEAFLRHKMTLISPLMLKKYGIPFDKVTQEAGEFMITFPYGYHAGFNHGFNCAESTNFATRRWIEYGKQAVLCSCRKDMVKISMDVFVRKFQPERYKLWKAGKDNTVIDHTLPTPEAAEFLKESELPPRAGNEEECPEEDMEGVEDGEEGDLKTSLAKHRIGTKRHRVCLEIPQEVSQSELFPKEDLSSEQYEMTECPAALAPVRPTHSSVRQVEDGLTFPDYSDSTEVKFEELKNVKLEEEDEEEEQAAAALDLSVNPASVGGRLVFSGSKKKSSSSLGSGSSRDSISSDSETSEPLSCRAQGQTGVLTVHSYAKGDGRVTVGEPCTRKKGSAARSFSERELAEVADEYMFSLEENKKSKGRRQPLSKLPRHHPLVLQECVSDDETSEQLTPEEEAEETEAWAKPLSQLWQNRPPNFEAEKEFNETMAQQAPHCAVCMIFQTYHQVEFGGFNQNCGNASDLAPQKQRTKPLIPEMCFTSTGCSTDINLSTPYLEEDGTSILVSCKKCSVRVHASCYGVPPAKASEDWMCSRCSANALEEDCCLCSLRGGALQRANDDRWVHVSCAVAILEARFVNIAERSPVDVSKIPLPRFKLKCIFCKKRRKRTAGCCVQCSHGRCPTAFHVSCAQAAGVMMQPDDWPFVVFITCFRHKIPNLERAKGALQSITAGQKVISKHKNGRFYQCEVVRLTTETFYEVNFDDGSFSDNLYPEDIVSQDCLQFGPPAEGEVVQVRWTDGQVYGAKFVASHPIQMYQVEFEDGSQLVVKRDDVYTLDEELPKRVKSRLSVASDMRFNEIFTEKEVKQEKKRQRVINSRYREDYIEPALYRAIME
HP1b binding inh = blocks HP1-beta chromodomain binding to methylated histone tails. P83916. AlphaScreen HP1-beta / biotin-H3K9me3 peptide binding. Potency, µM (doses to about 114 µM), without a hit: at the top dose activity change, negative = inhibition, most hits filed as inhibitors. 0.56% of 390,000 active. AID 540317; also: nearly all actives have a fitted effect of over 70% in size
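Compound inhibition of the preformed complex between 50 nM HP1-beta and 50 nM biotinylated H3K9me3 peptide was read by AlphaScreen. Buffer was PBS pH 7.4 with 0.01% Tween-20. Incubations ran 30 min at room temperature, with 10 ug/mL donor/acceptor beads.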
* marks the source's active call; other numbers are inactive results; ? = inconclusive; · = no result given; ! = a repeat was not active; [ ] = dose if it differs, or a comment. Calls follow the shape of the dose curve; as a rule, active = well fitted curve in the direction sought with a large enough effect; inconclusive = small, poorly fitted or top-dose-only effect, or another doubt; inactive = no such curve, though single readings can be large; an effect the other way counts as inactive or inconclusive. Potency is read from the fitted curve at half-maximal effect.

SMILES	BAZ2B inh	PLK1 PBD block	VDR inhibitor	L3MBTL1 block	JMJD2A Tudor	HP1b binding inh
Cn1c(-c2sc3cc(C(F)(F)F)cnc3c2-c2ccccn2)n[nH]c1=S	-16%	-6%	-9%	-2%	14µM*	23%
C[C@H]1CN(CCc2ccccc2)C(=O)[C@@H]1CC(=O)Nc1ccc(Br)cc1	·	-3%	·	·	·	·
N[C@@H](Cn1cc(F)c(=O)[nH]c1=O)C(=O)O	·	·	0%	·	·	·
CCn1c(SCC(=O)Nc2sc3c(c2C#N)CCC(C(C)(C)C)C3)nnc1-c1ccco1 (stereo unspecified)	2%	-24%	0%	-9%	-21%	8%
Clc1ccc(OCc2nn3c(-c4ccco4)nnc3s2)c(Cl)c1	56µM*	-24%	-4%	·	?	13%
CC(C)c1ccc(Nc2nc(Cl)nc(Cl)n2)cc1	?	-9%	-11%	6%	89µM*	3%
COc1ccc(OCC(=O)N(Cc2cccc(OC)c2)C2CCS(=O)(=O)C2)cc1 (stereo unspecified)	-11%	·	4%	·	-21%	5%
N#CC(C#N)=CC1=C2OC(c3ccccc3)=CC(c3ccccc3)=C2CCC1	?	-3%	1%	·	2.2µM*	2.8µM*
CCCC(=Nc1ccccc1)C1=C(O)C(C(=O)OC)C(C)(C)CC1=O (stereo unspecified)	?	1%	-7%	-2%	-15%	10%
O=C(COC(=O)Cc1ccc(Cl)cc1)NCc1ccc(Cl)cc1	·	-2%	·	·	·	·
O=c1c(-c2ccco2)[n+]([O-])c2ccccc2n1OCc1ccccc1	29%	?	-29%	·	50µM*	?
Cc1ccc(-n2nc3c(c2NC(=O)c2ccc4c(c2)OCO4)CS(=O)C3)c(C)c1 (stereo unspecified)	-7%	-2%	-15%	2%	-20%	18%
Cc1[nH]n(-c2ccccc2)c(=O)c1C(c1ccccc1[N+](=O)[O-])C(C#N)C#N (stereo unspecified)	?	30µM*	89µM*	·	?	2%
N#CCCSCc1ccc2oc(C(=O)O)cc2c1	-5%	-10%	-7%	-7%[11.4 µM]	-17%	28%
NS(=O)(=O)c1cccc2c1c([N+](=O)[O-])cc1nc(O)c(O)nc12	5%	-10%	40µM*!	-12%	-11%	-2%
CCOC(=O)c1ccc(N=c2sc(C(=O)OC)cc(=O)n2CCCN2CCOCC2)cc1	50µM*	-9%	?	·	?	-8%
O=C(O)/C=C\C(=O)Nc1ccc(N2CCN(c3cccc(Cl)c3)CC2)cc1	35µM*	?	-8%	-12%	-11%[11.4 µM]	?
COc1ccc(OC)c(NC(=O)C2CCN(S(=O)(=O)c3ccc4c(c3)CCCC(=O)N4)CC2)c1	0%[57.1 µM]	·	0%	·	-18%	1%
CCn1c(CN2CCC(C)CC2)nc2cc(NC(=O)c3cccc([N+](=O)[O-])c3)ccc21	-8%	·	-2%	·	56µM*	44%
Cc1ccc(NC(=O)c2ccc(NC(=O)C3CCCC3)cc2)c(C)c1	·	·	1%	·	-8%	50%
COC(=O)Nc1sc2c(c1C(=O)N1CCOCC1)CCC(C)C2 (stereo unspecified)	1%	27µM*	?	·	-17%	2%
COc1cc(C)nc(Nc2nc(C)c(C(C)=O)s2)n1	6%	3µM*	-14%	-9%	?	?
Cn1c(=O)n(C)c2cc([N+](=O)[O-])c(N3CCN(S(C)(=O)=O)CC3)cc21	50µM*	-10%	-8%	4%	-8%	28%
CN(CC(=O)Nc1ccccc1C(F)(F)F)C(=O)c1ccccc1Sc1ccccc1C#N	8%	-10%	-1%	-1%	-14%	20%
O=C(/C=C/c1ccc(-c2ccccc2[N+](=O)[O-])o1)c1ccc(F)cc1	22µM*	-3%	-23%	-29%	?	?
SMILES	BAZ2B inh	PLK1 PBD block	VDR inhibitor	L3MBTL1 block	JMJD2A Tudor	HP1b binding inh
CCc1ccc(CN2CCc3nc(N4CCN(CC)CC4)ncc3C2)cc1	56µM*	·	8%	·	?	11%
Cc1ccc(S(=O)(=O)n2nc(C)cc2N)cc1	4%	-6%	10%	-2%	-15%	36%
O=C(N/N=C/c1ccc(O)c([N+](=O)[O-])c1)C(O)(c1ccccc1)c1ccccc1	3%[57.1 µM]	3%	-7%	-5%	-19%	13%
Cc1ccc2nc(C)cc(C(=O)OCC(=O)c3ccc(Cl)c([N+](=O)[O-])c3)c2c1	?	?	2%	-5%	?	0%
CCOC(=O)c1c(-c2ccccc2Cl)csc1NC(=O)c1cc(S(=O)(=O)N2CCOCC2)ccc1C	-27%	11µM*	-13%	-9%	-13%	?
Cc1ccc2c(c1)c(=O)c1ccccc1n2CCCC(=O)Nc1c(F)cccc1F	2%	·	3%	·	-15%	24%
CC(C)(C(O)c1ccc([N+](=O)[O-])cc1)[N+](=O)[O-] (stereo unspecified)	·	·	-5%	·	·	·
COC(=O)C1=C(C)N(Cc2cccnc2)C(=O)C1	2%	-1%	-11%	11%	-20%	32%
NS(=O)(=O)c1ccc(NC(=S)NCc2cccs2)cc1	-17%	24µM*	-5%	10%	-11%[11.4 µM]	-15%
CCOc1ccccc1NC(=O)c1cnn2c(C(F)F)cc(-c3ccccc3)nc12	-26%	·	-13%	·	?	7%
N#Cc1nc(-c2ccc(OCc3ccccc3Cl)cc2)oc1NCCCn1ccnc1	65%	·	·	·	·	·
O=C(CSc1nnc(COc2ccc(Cl)cc2)o1)N(c1ccccc1)C1CCS(=O)(=O)C1 (stereo unspecified)	·	0%	·	·	·	·
Cc1ccc2c(c1)c1c(n2CC(O)CNC2CCCCC2)CCCC1 (stereo unspecified)	50µM*	-29%	-2%	·	32µM*	?
c1ccc(CNc2ncncc2-c2ccoc2)cc1	·	·	50µM*	·	·	·
OCCN1CCN(Cc2cc(Cl)c3cccnc3c2O)CC1	7.9µM*	-8%	-1%	·	13µM*	4%
CSC1=NC2C(N1)N(C)C(=O)N2C (stereo unspecified)	35µM*	-3%	-2%	·	-15%	30%
Cn1c(=O)cc(SCC(=O)NCCC2=CCCCC2)c2ccc(Cl)cc21	-1%	-10%	-14%	2%	-11%	17%
O=C1/C(=C/c2ccco2)SC(=S)N1CCC(=O)N1CCCCC1CCO (stereo unspecified)	50µM*	?	-21%	·	-5%	37%
